# Experimental data reported in PubChem BioAssay.
# The source made the active and inactive calls.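 How the source made its calls, unless noted: active means primary screen active and over 50% activation in each of two duplicate runs; inactive means the rest.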
# System: TRPC4 beta (transient receptor potential cation channel C4), mouse
# Experiment: activators of mouse TRPC4 channel, confirmation, cell-based, Fluo4 calcium, HEK293 TRPC4beta/mu-opioid, duplicates, 10 µM (AID 2426;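 active means fluorescence ratio normalized to control raised more than 50% in primary screen plus both repeat runs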;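 on activation: percent rise of integrated ratio over buffer wells lacking compound which define 0%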)
# Settings: Fluo4 calcium fluorescence, at 10 µM; stronger effect = higher value
Structure (SMILES),outcome,activation
COc1cc(C(F)(F)F)nc2c(Br)c(C(C)(C)C)nn12,inactive,
COc1ccccc1N(C(=O)c1snc(C(N)=O)c1N)C(C(=O)NC1CCCC1)c1ccc2ncccc2c1 (stereo not given),inactive,
CCc1c(C(=O)N2CCCN(C)CC2)csc1C,inactive,
O=c1c2ccccc2nc(SCc2ccc([N+](=O)[O-])cc2)n1CCCO,inactive,
CN1/C(=C\C(=O)C[n+]2ccc3ccccc3c2)C(C)(C)c2ccccc21,inactive,
CN(C)CCCN(C(=O)c1ccc(S(=O)(=O)N2CCCC2)cc1)c1nc2c(F)cc(F)cc2s1,inactive,
O=[N+]([O-])c1cccc(N(CC(O)CN2CCCC2)S(=O)(=O)c2ccccc2)c1 (stereo not given),inactive,
Cc1cc(Nc2cccc(O)c2)c2ccccc2n1,inactive,
COc1ccc(CN2CCN(Cc3ccc(C(F)(F)F)cc3)CC2)c(OC)c1,inactive,
O=[N+]([O-])c1ccc(O)c(C2=NNC(c3ccccc3F)C2)c1 (stereo not given),,87% (active)
Cn1c(-c2ccccc2)cnc1NCc1ccc(F)cc1,inactive,
COc1nc(N=C(N)N)nc2ccc(C)cc12,inactive,
CN(CC(=O)NC1CCCc2ccccc21)C1CCCCC1 (stereo not given),inactive,
O=C(CSc1nnc(-c2ccc(Cl)cc2Cl)n1C1CCCCC1)N1CCCC1,inactive,
Cc1ccc(Nc2cc(C)nc3c(C)cccc23)cc1,inactive,
COc1cc(OC)c(C2N(C)c3ccccc3N2C)cc1OC,inactive,
O=[N+]([O-])c1cccc(-c2nnc(C3CC3)o2)c1,inactive,
O=C(NCCN1CCOCC1)c1cc2sccc2n1Cc1ccc(F)cc1,inactive,
CN(C)CCCNc1c2ccccc2nc2ccccc12,inactive,
COc1ccccc1Nc1nc(NCC2CCCO2)c2ccccc2n1 (stereo not given),inactive,

Structure (SMILES),outcome,activation
CC12CCC(C/C1=N/OC(=O)c1cccc([N+](=O)[O-])c1)C2(C)C (stereo not given),inactive,
CCN(CC)CCN(C(=O)c1ccccc1OC)c1nc2ccc(F)cc2s1,inactive,
CCOc1ccccc1N(C(=O)c1snc(C(N)=O)c1N)C(C(=O)NCc1ccccc1)c1ccc(O)cc1 (stereo not given),inactive,
Cc1cc([N+](=O)[O-])ccc1NCc1ccccc1,inactive,
Cn1c(-c2ccc(F)cc2)cnc1NCc1ccc(F)cc1F,inactive,
Nc1cc(N2CCCCC2)c([N+](=O)[O-])cc1Cl,inactive,
CN(C)C(CNC(=O)c1cccc(C(F)(F)F)c1)c1ccco1 (stereo not given),inactive,
COc1ccc(CN2CCN(C(=O)c3ccc(F)cc3)CC2)c(OC)c1,inactive,
COCCn1c(SCc2ccccc2F)nc2ccccc2c1=O,inactive,
COc1ccccc1C(=O)Nc1ccc2c(c1)CCCN2C(=O)c1cccs1,inactive,
CCCCn1c(NCc2ccc(N(C)C)cc2)nc2ccccc21,inactive,
COc1ccc([N+](=O)[O-])cc1NCc1ccco1,inactive,
Cc1cc(C)c2nc(C)cc(N/N=C/c3ccc(O)cc3)c2c1,inactive,
Cc1nn(C(=O)CNS(=O)(=O)c2ccccc2)c(C)c1Sc1ccc(Cl)cc1,inactive,
Cc1n[nH]c(C)c1CCCCOc1ccccc1F,inactive,
COC(=O)C1=C(C)N(Cc2ccccc2)C(=S)N[C@H]1c1ccccc1,inactive,
CC1(c2ccccc2)CC(C)(C)N(C(=O)C2CCCO2)c2ccccc21 (stereo not given),inactive,
CC(OC(=O)CNC(=O)c1ccccc1F)C(=O)Nc1nc(-c2ccccc2)cs1 (stereo not given),inactive,
CC(OCC(O)CN(C)CCOc1ccccc1)c1ccc(Cl)cc1 (stereo not given),inactive,
Cc1cc(-c2sccc2C)nc(-n2cccc2)n1,inactive,

# System: transient receptor potential cation channel C4 beta (TRPC4), mouse
# Experiment: activators of mouse TRPC4 channel, confirmation, cell-based, second round, Fluo4, HEK293 TRPC4beta/mu-opioid, 1 µM (AID 2461)
# Settings: Fluo4 calcium fluorescence, at 1 µM; stronger effect = higher value
row,Structure (SMILES),outcome
1,COc1cc(C(F)(F)F)nc2c(Br)c(C(C)(C)C)nn12,inactive
2,COc1ccccc1N(C(=O)c1snc(C(N)=O)c1N)C(C(=O)NC1CCCC1)c1ccc2ncccc2c1 (stereo not given),inactive
3,CCc1c(C(=O)N2CCCN(C)CC2)csc1C,inactive
4,O=c1c2ccccc2nc(SCc2ccc([N+](=O)[O-])cc2)n1CCCO,inactive
5,CN1/C(=C\C(=O)C[n+]2ccc3ccccc3c2)C(C)(C)c2ccccc21,inactive
6,CN(C)CCCN(C(=O)c1ccc(S(=O)(=O)N2CCCC2)cc1)c1nc2c(F)cc(F)cc2s1,inactive
7,O=[N+]([O-])c1cccc(N(CC(O)CN2CCCC2)S(=O)(=O)c2ccccc2)c1 (stereo not given),inactive
8,Cc1cc(Nc2cccc(O)c2)c2ccccc2n1,inactive
9,COc1ccc(CN2CCN(Cc3ccc(C(F)(F)F)cc3)CC2)c(OC)c1,inactive
10,O=[N+]([O-])c1ccc(O)c(C2=NNC(c3ccccc3F)C2)c1 (stereo not given),inactive
11,Cn1c(-c2ccccc2)cnc1NCc1ccc(F)cc1,inactive
12,COc1nc(N=C(N)N)nc2ccc(C)cc12,inactive
13,CN(CC(=O)NC1CCCc2ccccc21)C1CCCCC1 (stereo not given),inactive
14,O=C(CSc1nnc(-c2ccc(Cl)cc2Cl)n1C1CCCCC1)N1CCCC1,inactive
15,Cc1ccc(Nc2cc(C)nc3c(C)cccc23)cc1,inactive
16,COc1cc(OC)c(C2N(C)c3ccccc3N2C)cc1OC,inactive
17,O=[N+]([O-])c1cccc(-c2nnc(C3CC3)o2)c1,inactive
18,O=C(NCCN1CCOCC1)c1cc2sccc2n1Cc1ccc(F)cc1,inactive
19,CN(C)CCCNc1c2ccccc2nc2ccccc12,inactive
20,COc1ccccc1Nc1nc(NCC2CCCO2)c2ccccc2n1 (stereo not given),inactive

row,Structure (SMILES),outcome
1,CC12CCC(C/C1=N/OC(=O)c1cccc([N+](=O)[O-])c1)C2(C)C (stereo not given),inactive
2,CCN(CC)CCN(C(=O)c1ccccc1OC)c1nc2ccc(F)cc2s1,inactive
3,CCOc1ccccc1N(C(=O)c1snc(C(N)=O)c1N)C(C(=O)NCc1ccccc1)c1ccc(O)cc1 (stereo not given),inactive
4,Cc1cc([N+](=O)[O-])ccc1NCc1ccccc1,inactive
5,Cn1c(-c2ccc(F)cc2)cnc1NCc1ccc(F)cc1F,inactive
6,Nc1cc(N2CCCCC2)c([N+](=O)[O-])cc1Cl,inactive
7,CN(C)C(CNC(=O)c1cccc(C(F)(F)F)c1)c1ccco1 (stereo not given),inactive
8,COc1ccc(CN2CCN(C(=O)c3ccc(F)cc3)CC2)c(OC)c1,inactive
9,COCCn1c(SCc2ccccc2F)nc2ccccc2c1=O,inactive
10,COc1ccccc1C(=O)Nc1ccc2c(c1)CCCN2C(=O)c1cccs1,inactive
11,CCCCn1c(NCc2ccc(N(C)C)cc2)nc2ccccc21,inactive
12,COc1ccc([N+](=O)[O-])cc1NCc1ccco1,inactive
13,Cc1cc(C)c2nc(C)cc(N/N=C/c3ccc(O)cc3)c2c1,inactive
14,Cc1nn(C(=O)CNS(=O)(=O)c2ccccc2)c(C)c1Sc1ccc(Cl)cc1,inactive
15,Cc1n[nH]c(C)c1CCCCOc1ccccc1F,inactive
16,COC(=O)C1=C(C)N(Cc2ccccc2)C(=S)N[C@H]1c1ccccc1,inactive
17,CC1(c2ccccc2)CC(C)(C)N(C(=O)C2CCCO2)c2ccccc21 (stereo not given),inactive
18,CC(OC(=O)CNC(=O)c1ccccc1F)C(=O)Nc1nc(-c2ccccc2)cs1 (stereo not given),inactive
19,CC(OCC(O)CN(C)CCOc1ccccc1)c1ccc(Cl)cc1 (stereo not given),inactive
20,Cc1cc(-c2sccc2C)nc(-n2cccc2)n1,inactive
